Records with an inconclusive call do not appear. Activity calls are given as the source filed them. Calls come from the whole dose curve; as a rule, active = well fitted cell-killing curve with a large enough effect; inconclusive = small, poorly fitted or top-dose-only effect, or effect the other way; inactive = no such curve, though single readings can be large or run the other way. Starred links: 1 amine or outer side, 2 acyl side, 3 side chain; linkers in the order of their positions; H or OH if unused. Positions of bridges follow the written chain, without caps; N, C: chain ends. Non-standard residues stand in square brackets, D forms with d. Residues, ends and D or L forms follow the SMILES beside them. Chains are numbered I, II in the order given. Actinocin(9to1) = Cc1c2oc3c(C)ccc(C(=O)[*:1])c3nc-2c(C(=O)[*:2])c(N)c1=O; NMeV = CN[CH](C(=O)O)C(C)C; Sar = CNCC(=O)O
Test: Quantitative High-Throughput drug screen in 47 multiple myeloma cell lines against the NCATS MIPE library collection: KMS21BM_JCRB cell viability assay (AID 1918974)
Settings: ATP luminescence, 48 h; viability: at 45.8 µM
Description: PI: Beverly A. Mock Ph.D.
Laboratory of Cancer Biology and Genetics,
Center for Cancer Research, National Cancer Institute,
National Institute of Health, Bethesda, Maryland
Drug resistance and disease progression are common in multiple myeloma (MM) patients, underscoring the need for new therapeutic combinations. […] We hypothesized that effective combinations would reduce MYC expression and enhance p16 activity. […] These preclinical data identify potentially useful drug combinations for evaluation in drug-resistant MM and reveal potential mechanisms of combined drug sensitivity.
Described herein is the primary MIPE qHTS used to cherrypick compounds. Validated compounds were then further tested for potential synergistic activiy.
[1] Peat TJ, Gaikwad SM, Dubois W, Gyabaah-Kessie N, Zhang S, Gorjifard S, Phyo Z, Andres M, Hughitt VK, Simpson RM, Miller MA, Girvin AT, Taylor A, Williams D, D'Antonio N, Zhang Y, Rajagopalan A, Flietner E, Wilson K, Zhang X, Shinn P, Klumpp-Thomas C, McKnight C, Itkin Z, Chen L, Kazandijian D, Zhang J, Michalowski AM, Simmons JK, Keats J, Thomas CJ, Mock BA. Drug combinations identified by high-throughput screening promote cell cycle transition and upregulate Smad pathways in myeloma. Cancer Lett. 2023 Aug 1;568:216284. doi: 10.1016/j.canlet.2023.216284. Epub 2023 Jun 24. PMID: 37356470; PMCID: PMC10408729.
SEQUENCE No. (e.g., 1, 2, 3, etc.); […] (e.g., Cells, Incubation, Reagent, etc.); VALUE and DESCRIPTION.
1; Cells; 5 uL; white, solid bottom 1536-well Greiner assay plate.
2; Compounds; 23 nL; Kalypsis pin tool (Wako USA) equipped with a 1536-well pin head to transfer to the assay plates.
3; Incubation; 48 hours; 37C incubation.
4; Reagent;5uL; CellTiter Glo (Promega).
5; Detector; 425V; Luminescence; Viewlux PerkinElmer.
NOTES (numbers refer to Sequence numbers above)
1. The cell-based screening methods employed in this study were like those previously published. Briefly, the corresponding myeloma cell lines were screened in 1,536-well plates with 500 cells, 5-uL per well for inhibition of cell viability (assessed by measuring ATP levels with CellTiterGlo).
2. NCATS MIPE 4.0 library of approved and investigational drugs were added using the Kalypsis pin tool. Wells treated with DMSO only for 100% viability and media only wells for 0% viability were used as controls.
3. The assay plates were covered and incubated for 48 hours in a 37C, 5% CO2 incubator with controlled humidity.
4. After 48 hours, CellTilter-GloTM luminescent substrate mix (Promega) reagent was added to the assay plate and plates we incubated for 5 min at room temperature.
5. Signal was measured as median relative luminescence units on a ViewLux (PerkinElmer) multiplate reader.
[1] Heske CM, Davis MI, Baumgart JT, Wilson K, Gormally MV, Chen L, Zhang X, Ceribelli M, Duveau DY, Guha R, Ferrer M, Arnaldez FI, Ji J, Tran HL, Zhang Y, Mendoza A, Helman LJ, Thomas CJ. Matrix Screen Identifies Synergistic Combination of PARP Inhibitors and Nicotinamide Phosphoribosyltransferase (NAMPT) Inhibitors in Ewing Sarcoma. Clin Cancer Res. 2017 Dec 1;23(23):7301-7311. doi: 10.1158/1078-0432.CCR-17-1121. Epub 2017 Sep 12. PMID: 28899971; PMCID: PMC6636827.
Potency is the fitted concentration of half-maximal effect.

For `Cc1nc(NC(=O)N2CCC[C@@H]2C(N)=O)sc1-c1ccnc(C(C)(C)C(F)(F)F)c1`, which Potency is on record?
Its Potency is “inactive”.

Which Potency does the source give for `COc1ccc(CCC(=O)c2c(O)cc(O[C@@H]3O[C@H](CO)[C@@H](O)[C@H](O)[C@@H]3O[C@@H]3O[C@@H](C)[C@H](O)[C@@H](O)[C@@H]3O)cc2O)cc1O` here?
The Potency was “inactive”.

With `CC(C(C)N1CC(=O)NC(=O)C1)N1CC(=O)NC(=O)C1` (stereo not given) as the molecule, how does the Potency read?
The Potency was 332 nM (active).

With `CCNC(=O)Nc1ccc(-c2nc3c(c(N4CCOC[C@H]4C)n2)CCN(C2COC2)C3)cc1` as the molecule, how does the Potency read?
Its Potency is 2350 nM (active).

With `CCOC(=O)[C@H](CCc1ccccc1)N[C@@H](C)C(=O)N1[C@@H](C(=O)O)C[C@H]2CCC[C@@H]21` as the molecule, how does the Potency read?
Its Potency is 5260 nM (active).

Which Potency does the source give for `CC(C)N1[N]C(=C2C=c3cc(O)ccc3=N2)c2c(N)ncnc21` here?
The Potency was 2090 nM (active).

For `c1coc(CNc2ncnc3nc[nH]c23)c1`, which Potency is on record?
Its Potency is “inactive”.

For `N#Cc1c(C2CCNCC2)cc(-c2c(O)cccc2OCC2CC2)nc1N`, which Potency is on record?
Its Potency is 16600 nM (active).

Which Potency does the source give for `COc1cc([C@@H]2c3cc4c(cc3[C@@H](O[C@@H]3O[C@@H]5CO[C@@H](c6cccs6)O[C@@H]5[C@H](O)[C@@H]3O)[C@H]3COC(=O)[C@H]23)OCO4)cc(OC)c1O` here?
The Potency was 1870 nM (active).

With `O=C(Nc1nnc(-c2ccco2)o1)c1cc(-c2ccccc2)nc2ccccc12` as the molecule, how does the Potency read?
The Potency was 23500 nM (active).

For `Cc1onc(-c2ccccc2)c1C(=O)N[C@@H]1C(=O)N2[C@@H](C(=O)O)C(C)(C)S[C@@H]12`, which Potency is on record?
The Potency was “inactive”.

For `COC(=O)[C@H](CCCN=C(N)N)NS(=O)(=O)c1ccc(C)cc1`, which Potency is on record?
The Potency was “inactive”.

With `NC(=NCCCCCCN=C(N)N=C(N)Nc1ccc(Cl)cc1)N=C(N)Nc1ccc(Cl)cc1` as the molecule, how does the Potency read?
Its Potency is 7430 nM (active).

Which Potency does the source give for `Cn1cc(-c2cnn3c(N)c(Br)c([C@H]4CCCNC4)nc23)cn1` here?
The Potency was 833 nM (active).

For `CCN(CC)Cc1ccc2cc(COC(=O)Nc3ccc(C(=O)NO)cc3)ccc2c1`, which Potency is on record?
The Potency was 41.8 nM (active).

Which Potency does the source give for `CC[C@H](CC[C@@H](C)[C@H]1CC[C@H]2[C@@H]3CC=C4C[C@@H](O)CC[C@]4(C)[C@@H]3CC[C@]12C)C(C)C` here?
Its Potency is “inactive”.

For `CC(C)c1cnn2c(NCc3ccccc3)cc(NCCCCCCN)nc12`, which Potency is on record?
The Potency was 23500 nM (active).

Which Potency does the source give for `CCCCCCCCCCCCCCCC(=O)OC[C@@H](NC(=O)C(Cl)Cl)[C@H](O)c1ccc([N+](=O)[O-])cc1` here?
Its Potency is “inactive”.

With `CCCCC(=O)O[C@]1(C(=O)CO)[C@@H](C)C[C@H]2[C@@H]3CCC4=CC(=O)C=C[C@]4(C)[C@@]3(F)[C@@H](O)C[C@@]21C` as the molecule, how does the viability read?
Its viability is 131% (active).

Which Potency does the source give for `Cn1cc(C2=C(c3c4n(c5ccccc35)CCC(CN)C4)C(=O)NC2=O)c2ccccc21` (stereo not given) here?
The Potency was 7430 nM (active).

Which Potency does the source give for `Cc1c2oc3c(C)ccc(C(=O)NC4C(=O)NC(C(C)C)C(=O)N5CCCC5C(=O)N(C)CC(=O)N(C)C(C(C)C)C(=O)OC4C)c3nc-2c(C(=O)NC2C(=O)NC(C(C)C)C(=O)N3CCCC3C(=O)N(C)CC(=O)N(C)C(C(C)C)C(=O)OC2C)c(N)c1=O` (stereo not given) (I: TVP[Sar][NMeV] / II: TVP[Sar][NMeV]; ester I:1-I:C, II:1-II:C; linker I:N-II:N via Actinocin(9to1); configuration not given here) here?
The Potency was “inactive”.

Which Potency does the source give for `O=c1ccn([C@@H]2O[C@H](CO)[C@H](O)[C@@H]2F)c(=O)[nH]1` here?
The Potency was “inactive”.

Which Potency does the source give for `Oc1ccc(-c2ccc(-c3cc(Nc4cccc(CNC5CC5)c4)n[nH]3)cc2)c(O)c1` here?
The Potency was 590 nM (active).

With `CCc1cnn2c(NCc3ccc[n+]([O-])c3)cc(N3CCCC[C@@H]3CCO)nc12` as the molecule, how does the Potency read?
The Potency was 13.2 nM (active).

For `CCCCOc1ccc(C(=O)Nc2ccc(F)cc2F)cc1`, which viability is on record?
Its viability is 103% (active).

With `N=c1ccn2c(n1)O[C@H]1[C@@H](O)[C@@H](CO)O[C@H]12` as the molecule, how does the Potency read?
Its Potency is 2960 nM (active).

Which Potency does the source give for `CC(=CC(=O)Nc1ccccc1C(=O)O)c1ccc2ccccc2c1` here?
The Potency was “inactive”.

For `Cc1ccc(O)c(C(CCN(C(C)C)C(C)C)c2ccccc2)c1` (stereo not given), which Potency is on record?
The Potency was 9350 nM (active).

Which Potency does the source give for `CN1CCCN(C(=O)c2cccc(-c3ccc(C=C4C(=O)Nc5ccc(Cl)cc54)o3)c2)CC1` here?
The Potency was 7430 nM (active).

For `COc1cc2c(cc1OC)[C@@H]1C(=O)c3ccc4c(c3O[C@@H]1CO2)C=CC(C)(C)O4`, which Potency is on record?
Its Potency is 66.2 nM (active).

For `NC(=O)Nc1cc(-c2ccc(CN3CCOCC3)cc2)sc1C(N)=O`, which Potency is on record?
Its Potency is 1320 nM (active).

With `CON=C(C(=O)N[C@@H]1C(=O)N2C(C(=O)O)=C(Cn3ccc(=N)n3CCO)CS[C@H]12)c1csc(N)n1` as the molecule, how does the Potency read?
The Potency was “inactive”.

Which Potency does the source give for `Cn1c(Nc2ccc(C(F)(F)F)cc2)nc2cc(Oc3ccnc(-c4ncc(C(F)(F)F)[nH]4)c3)ccc21` here?
The Potency was 5900 nM (active).

With `Nc1ncn([C@@H]2O[C@H](CO)[C@@H](O)[C@@H]2O)c(=O)n1` as the molecule, how does the Potency read?
The Potency was 1870 nM (active).

For `C[C@](Cc1c[nH]c2ccccc12)(NC(=O)OC1C2CC3CC(C2)CC1C3)C(=O)NC[C@H](NC(=O)CCC(=O)O)c1ccccc1` (stereo not given in full), which Potency is on record?
The Potency was “inactive”.

For `C#Cc1cccc(Nc2ncnc3cc(OCCOC)c(OCCO)cc23)c1`, which Potency is on record?
Its Potency is 132 nM (active).

For `N#Cc1c(NC(=O)c2cccc3ccccc23)sc2c1CCCC2`, which Potency is on record?
The Potency was 526 nM (active).

With `CC[C@@]1([C@@H]2O[C@@H]([C@H]3O[C@@](O)(CO)[C@H](C)C[C@H]3C)C[C@H]2C)CC[C@H]([C@]2(C)CC[C@]3(C[C@H](O)[C@@H](C)[C@@H]([C@@H](C)[C@@H](OC)[C@H](C)C(=O)O)O3)O2)O1` as the molecule, how does the Potency read?
The Potency was 144 nM (active).

With `COc1cc(C(=O)NC2CCN(C)CC2)ccc1Nc1ncc2c(n1)N(C1CCCC1)CCC(=O)N2C(C)C` as the molecule, how does the Potency read?
Its Potency is 3720 nM (active).

With `CC(=O)O[C@H]1C[C@@H]2CC[C@H]3[C@H]4C[C@H]([N+]5(C)CCCCC5)[C@@H](OC(C)=O)[C@@]4(C)CC[C@@H]3[C@@]2(C)C[C@H]1N1CCCCC1` as the molecule, how does the Potency read?
The Potency was “inactive”.
